In the library only some 2% were active in any assay of this set; here they are far more common.
Neddyl block – inhibitors of cullin neddylation, primary screen, biochemical, TR-FRET, uHTS, NAE and Ubc12; 0.58% of 360,000 active; NEDD8-conjugating enzyme Ubc12 (Homo sapiens) + NEDD8-activating enzyme E1 regulatory …; inhibition, % at 25 µM; in the data active = inhibition above about 36%
GC-B act – human GC-B receptor activators, primary screen, HEK293 GC-B cells, cGMP TR-FRET, EC30 CNP; 0% at EC30 CNP, 100% saturating CNP; activation, % at 10 µM; 0.11% of 370,000 active;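 active = activation at 10 µM reaching about 35% in either raw or pattern-adjusted values, limit read from the data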
A3A deaminase – APOBEC3A ssDNA deaminase inhibitors, primary screen, selectivity assay for APOBEC3G inhibitor project, biochemical, FAM/TAMRA oligo cleavage fluorescence | recombinant A3A, FAM/TAMRA ssDNA deamination fluorescence | inhibition, % at 20 µM | AID 493011, 2011 | 0.41% of 330,000 active | DNA dC->dU-editing enzyme APOBEC-3A (Homo sapiens), P31941;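 active = at least 40% inhibition at 20 µM here, with at most 30% in a related deaminase screen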;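 note: plate controls were A3A with DMSO for no effect and wells lacking A3A enzyme for full effect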
NPR1 activator – GC-A stimulated cGMP production enhancers – HEK293 GC-A cells, cGMP TR-FRET, EC30 ANP, primary screen; 0% at EC30 ANP, 100% saturating ANP; activation, % at 10 µM; AID 1671463, 2021; Atrial natriuretic peptide receptor 1 (Homo sapiens), P16066; 0.14% of 370,000 active; in the data active = activation above about 40%
Target sequence (P16066 whole entry, looked up): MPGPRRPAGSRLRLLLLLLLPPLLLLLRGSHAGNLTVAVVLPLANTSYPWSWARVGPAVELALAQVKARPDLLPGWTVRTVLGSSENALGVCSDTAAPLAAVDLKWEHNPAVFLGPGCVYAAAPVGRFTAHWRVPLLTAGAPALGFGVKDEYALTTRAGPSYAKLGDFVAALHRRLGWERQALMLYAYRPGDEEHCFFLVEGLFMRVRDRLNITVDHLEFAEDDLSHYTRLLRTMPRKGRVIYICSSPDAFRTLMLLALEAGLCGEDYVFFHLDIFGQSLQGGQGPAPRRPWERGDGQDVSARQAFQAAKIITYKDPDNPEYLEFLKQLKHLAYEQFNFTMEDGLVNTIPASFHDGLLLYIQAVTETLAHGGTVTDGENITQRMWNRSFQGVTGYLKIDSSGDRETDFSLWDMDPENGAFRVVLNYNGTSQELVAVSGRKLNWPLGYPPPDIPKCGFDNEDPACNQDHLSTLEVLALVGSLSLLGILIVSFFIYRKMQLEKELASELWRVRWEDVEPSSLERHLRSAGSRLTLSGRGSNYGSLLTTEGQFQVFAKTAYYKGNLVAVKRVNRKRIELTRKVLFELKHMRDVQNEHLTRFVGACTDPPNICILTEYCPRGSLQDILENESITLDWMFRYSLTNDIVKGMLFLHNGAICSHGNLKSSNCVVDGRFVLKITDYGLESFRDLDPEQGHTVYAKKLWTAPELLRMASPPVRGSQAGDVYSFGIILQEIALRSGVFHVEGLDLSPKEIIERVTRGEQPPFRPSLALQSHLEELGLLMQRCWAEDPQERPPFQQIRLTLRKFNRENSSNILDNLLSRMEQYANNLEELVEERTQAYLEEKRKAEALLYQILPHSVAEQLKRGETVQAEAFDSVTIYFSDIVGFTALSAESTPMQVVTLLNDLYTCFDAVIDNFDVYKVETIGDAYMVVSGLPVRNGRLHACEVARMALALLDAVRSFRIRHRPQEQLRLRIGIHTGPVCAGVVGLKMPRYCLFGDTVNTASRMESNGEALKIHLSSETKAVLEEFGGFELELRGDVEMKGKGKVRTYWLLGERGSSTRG
PfGluPho inh – PfG6PD enzyme inhibitors, primary screen, biochemical, fluorescence intensity, uHTS. glucose-6-phosphate dehydrogenase-6-phosphogluconolactonase (Plasmodium falciparum 3D7). PfGluPho enzyme, NADPH resazurin-diaphorase fluorescence. inhibition, % at 20 µM. 0.78% of 350,000 active. AID 504690, 2011;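 active = inhibition reaching at least a set limit at 20 µM in the primary screen, cut at about 59% in these data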;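 note: 0% = DMSO wells with substrate and 100% = DMSO wells lacking glucose-6-phosphate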
A3G deaminase – APOBEC3G DNA deaminase inhibitors, primary screen, biochemical, fluorescence, single-stranded DNA substrate, uHTS | DNA dC->dU-editing enzyme APOBEC-3G (Homo sapiens), Q9HC16 | recombinant A3G, ssDNA deamination FAM/TAMRA fluorescence | inhibition, % at 20 µM | 0.28% of 330,000 active | AID 493012, 2011;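 active = inhibition of at least 40% at 20 µM, with no more than 30% in the related APOBEC3A deaminase screen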;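 note: plate controls were DMSO wells with A3G for no effect and wells lacking A3G enzyme for full effect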
Neddyl inh conf – blockade of NEDD8 conjugation to cullin – biochemical, TR-FRET, single concentration, confirmation. shares compounds with Neddyl block. TR-FRET cullin neddylation biochemical assay. calls only at 25 µM. 13% of 1,800 active. AID 652217, 2013; in the data active = inhibition above about 40%;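 note: neddylation substrate is the cullin 1 ring ligase complex with SKP2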
Numbers without * were called inactive; i = inactive; . = no result given; + = active, no number.

SMILES	Neddyl block	GC-B act	A3A deaminase	NPR1 activator	PfGluPho inh	A3G deaminase	Neddyl inh conf
Cc1ccc(S(=O)(=O)Nc2ccc(Br)cc2C(NCC(=O)O)c2ccccc2)cc1 (stereo unspecified)	7	0	-1	0	-32	-12	.
O=C(Nc1cccc2nsnc12)c1ccc(F)cc1	35	-3	-7	16	-7	-9	.
CCC(C)NC(=O)c1c(N)n(/N=C/c2ccccn2)c2nc3ccccc3nc12 (stereo unspecified)	46*	-2	2	3	2	0	i
COc1ccc(N2CCN(CCCNC(=O)CCc3cccc(Cl)c3)CC2)cc1	.	-6	.	-2	.	.	.
O=C1c2ccccc2C(Nc2cccnc2)N1Cc1ccc2c(c1)OCO2 (stereo unspecified)	20	-3	-4	-2	-4	-7	.
CN(C)c1c([N+](=O)[O-])cc(N2C(=O)C=CC2=O)cc1[N+](=O)[O-]	-3	.	.	.	103*	.	.
CCc1ccc(C(O)c2ncc(-c3cccc4ccccc34)[nH]2)cc1 (stereo unspecified)	35	-6	.	0	.	.	.
O=C(Nc1scc(-c2ccccc2)c1C(=O)O)c1ccccc1F	26	-3	-4	0	32	-4	.
CCc1c(C)c2ccc(OC(C)C(=O)NC(Cc3c[nH]c4ccc(O)cc34)C(=O)O)c(C)c2oc1=O (stereo unspecified)	46*	-12	2	4	6	-3	+
FC(F)C(F)(F)Oc1cccc(Nc2nccn3c(-c4cccc5ccccc45)cnc23)c1	47*	0	.	-6	.	.	i
COCCN1Cc2cc(C(=O)OC)c3c(c2C1=O)c1cc(OC)ccc1n3C(=O)c1ccccc1	.	13	.	3	.	.	.
N#Cc1cccc(Cn2ccc3ccc(-c4ccc5ccn(Cc6ccccc6)c5c4)cc32)c1	.	-1	.	1	.	.	.
CCOC(=O)c1cn2nc(Oc3cccc(F)c3)ccc2n1	41*	-7	-2	2	2	-7	i
CCOC(=O)N1CCN(CCC(=O)c2ccc(Cl)cc2)CC1	-2	-14	5	65*	17	8	.
COc1ccc2[nH]c3c(c2c1)CCN[C@]31C(=O)N(Cc2cn(Cc3ccccc3)nn2)c2ccc(F)cc21	.	4	.	0	.	.	.
CCc1cc2c(=O)[nH]c(-c3ccncc3)nc2s1	40*	-3	2	0	13	-3	.
COc1ccc(NC(=O)OCCN2CCCC23CCC(c2ccccc2)CC3)cc1 (stereo unspecified)	.	-11	.	-14	.	.	.
O=C(NC1CCCCN(Cc2ccc(Cl)cc2)C1=O)c1cccc(F)c1 (stereo unspecified)	.	-4	.	0	.	.	.
Cc1ccc(-c2csc(NC(=O)CN3C(=O)CCC3=O)n2)cc1	-17	4	3	55*	6	-3	.
COc1ccccc1C(=O)NC(=O)CSc1nnc2ccccn12	44*	2	-1	0	5	-7	i
Cn1c(=O)n(Cc2ccccc2)c(=O)c2c1nc1n2CCCN1CCc1ccccc1	9	43*	-1	30	24	-1	.
CC(=O)Nc1ccc(S(=O)(=O)Nc2cccc3cccnc23)cc1	43*	4	-3	3	-7	-9	+
CC1=C(C#N)C(c2ccc(O)cc2)C2=C(CCCC2=O)N1 (stereo unspecified)	44*	-1	-2	1	-6	-5	i
O=C(NC1CCCCC1)N1CCC(c2nc3ccccc3[nH]2)CC1	1	-2	0	-2	-2	-6	.
CCN(CC)C(=O)c1sc2nc(-c3ccncc3)[nH]c(=O)c2c1C	39*	-6	-3	6	-5	-6	+
SMILES	Neddyl block	GC-B act	A3A deaminase	NPR1 activator	PfGluPho inh	A3G deaminase	Neddyl inh conf
O=C(c1cnn2c(C(F)F)cc(-c3ccccc3)nc12)N1CCOCC1	41*	3	-5	4	-8	-6	i
c1ccc(-c2ccc(C3=Nn4c(nnc4-c4ccccn4)SC3)cc2)cc1	.	-14	.	-6	.	.	.
Cc1ccc(C(=O)Nc2sc3c(c2C(=O)O)CCCCC3)o1	.	5	3	-6	32	9	.
COC(=O)c1[nH]c2ccc(C)cc2c1NC(=O)CCN1CCN(Cc2ccc3c(c2)OCO3)CC1	42*	5	-3	-3	2	-4	i
Cc1ccc(C(=O)N2CCN(c3ccc(N4CCOCC4)nn3)CC2)cc1	61*	9	2	5	0	-4	.
Cc1c(C)c2ccc(OC(C)C(=O)NCCCN3CCOCC3)c(C)c2oc1=O (stereo unspecified)	46*	4	-1	0	10	-3	i
CCN(CC)CCCNC(=O)CSc1nc2cccnc2n1C	.	-6	.	1	.	.	.
O=c1oc(-c2ccccc2)cc(Cl)c1Cl	12	9	0	16	2	2	.
CCN(CC)c1ccc(/C=N/NC(=O)CC(C)C)cc1	54*	2	-5	-2	-4	-7	+
COc1ccc(C2C3=C(CC(C)(C)CC3=O)Nc3c2c(=O)[nH]c2nc(C)nn32)cc1 (stereo unspecified)	47*	-1	-4	0	-2	-7	+
CCOC(=O)CCCNC(=O)OC1CC2CC1[C@H]1CCCCN1[C@H]2Cc1ccccc1 (stereo partly specified)	.	-1	.	0	.	.	.
CNC(=O)COC(=O)c1ccc(-c2nc3ccccc3s2)s1	40*	-6	3	3	-13	-8	i
N=c1c2c(ccn1CCCCc1ccccc1)Oc1ccc3ccccc3c1C2c1ccccc1 (stereo unspecified)	.	-21	.	-32	.	.	.
COc1ccc2[nH]c(=O)c(-c3nnn(-c4ccc(Cl)nc4)n3)cc2c1	32*	.	2	.	23	-5	.
O=C(NCCc1ccccc1Cl)[C@@H]1CCCN1C(=O)[C@H](Cc1cccnc1)NC(=O)N1CCOCC1	.	4	.	1	.	.	.
COc1ccc(CNS(=O)(=O)CC2NCc3cc(OC)ccc32)cc1 (stereo unspecified)	.	-6	.	-3	.	.	.

Screening results: PubChem BioAssay, Sanford-Burnham Center for Chemical Genomics
